In PubChem BioAssay (EPA / NIEHS) one finds outcome and AC50 data, which are given here for four compounds.

Experiment [1] in a line: ATG_GLI_CIS: Attagene CIS-FACTORIAL HepG2 Assay for human Zinc Finger Protein GLI1 (AID 2282945). Particulars: HepG2, Attagene cis-factorial reporter mRNA, GLI element; actives raise or lower the signal. A digest of the protocol:
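Bidirectional curve fits relative to DMSO, using reporter mRNA levels from RT-PCR plus capillary electrophoresis. Cells were HepG2 transiently carrying cis-regulated reporter constructs, harvested 24 h after dosing.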

The target of experiment [2] is Bile acid receptor (Homo sapiens) (UniProt Q96RI1). Description: ATG_IR1_CIS: Attagene CIS-FACTORIAL HepG2 Assay for human Nuclear Receptor Subfamily 1 Group H Member 4 (NR1H4), IR1 submotif (AID 2282946). Particulars: IR1 reporter transcription, actives raise or lower the signal. In short, it runs like this:
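Cells (human HepG2) carry transiently transfected cis-promoter reporter transcription units. Compounds are incubated 24 h, total RNA is reverse-transcribed and amplified, and labelled fragments are resolved by capillary electrophoresis. Curves use DMSO as baseline.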

Experiment [3] can be described thus: ATG_ISRE_CIS: Attagene CIS-FACTORIAL HepG2 Assay for human Interferon Regulatory Factor 1 (IRF1) binding to an Interferon-Stimulated Response Element (ISRE) (AID 2282948). Particulars: HepG2 ISRE cis-reporter (Attagene), mRNA transcription readout; actives raise or lower the signal. A digest of the protocol:
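Transiently transfected HepG2 cells carrying cis-element reporter units, dosed 24 hours. Reporter mRNA quantified by RT-PCR, fluorescent primer extension, HpaI digestion and capillary electrophoresis. Bidirectional fitting relative to DMSO.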

A short description of experiment [4]: ATG_M_32_CIS: Attagene CIS-FACTORIAL HepG2 Assay for M32 Transcription Factor (Internal Marker) (AID 2282949).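 Note: background control marker of the multiplexed CIS panel rather than a real target.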 As to conditions: HepG2 Attagene cis-factorial M32 reporter, mRNA; actives raise or lower the signal. In short, it runs like this:
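Internal background marker read-out: RT-PCR/capillary electrophoresis fluorescence of reporter transcripts from transiently transfected HepG2 cells after 24 h chemical exposure. Activity fitted bidirectionally relative to DMSO negative control.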

Experiment [5] can be described thus: ATG_M_06_CIS: Attagene CIS-FACTORIAL HepG2 Assay for M06 Transcription Factor (Internal Marker) (AID 2282950). As to conditions: HepG2 Attagene CIS-FACTORIAL M06 internal marker reporter; actives raise or lower the signal. In short, it runs like this:
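Internal background marker within multiplexed cis-reporter HepG2 system. Cells transiently transfected, dosed 24 h; reporter mRNA measured by RT-PCR, HpaI digestion and capillary electrophoresis. Bidirectional fit relative to DMSO.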

For experiment [6], the target named is Hypoxia-inducible factor 1-alpha (Homo sapiens) (UniProt Q16665). Description: ATG_HIF1a_CIS: Attagene CIS-FACTORIAL HepG2 Assay for human Hypoxia Inducible Factor 1 (HIF1A) (AID 2282951). Particulars: HepG2 Attagene cis-factorial HIF1a reporter transcription; actives raise or lower the signal. A digest of the protocol:
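HepG2, transient cis-reporter library, 24 h dosing. RNA → RT (oligo dT) → PCR → 6-FAM primer extension → HpaI → CE. Bidirectional curve fit vs DMSO.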

The target of experiment [7] is Hepatocyte nuclear factor 6 (Homo sapiens) (UniProt Q9UBC0). As to the kind of experiment: ATG_HNF6_CIS: Attagene CIS-FACTORIAL HepG2 Assay for human Hepatocyte Nuclear Factor 6 (HNF6) (AID 2282952). As to conditions: HepG2 Attagene cis-factorial HNF6 reporter transcription; actives raise or lower the signal. In short, it runs like this: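 HepG2 cells transiently transfected with cis-element-driven multiplexed reporter units measuring endogenous transcription factor activity. After 24 h exposure, reporter mRNA quantified by RT-PCR, FAM-labelled fragments and capillary electrophoresis; bidirectional fitting versus DMSO.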

The nature of experiment [8]: ATG_MRE_CIS: Attagene CIS-FACTORIAL HepG2 Assay for human Metal Responsive Element (MRE) (AID 2282954). Particulars: HepG2 MRE cis-reporter transcription, Attagene multiplex; actives raise or lower the signal. In short, it runs like this: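 After a 24 h chemical exposure, transiently transfected HepG2 cells yield RNA whose reporter sequences are amplified, FAM-labelled and sized by capillary electrophoresis. Curves are fitted bidirectionally relative to DMSO.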

A short description of experiment [9]: ATG_PBREM_CIS: Attagene CIS-FACTORIAL HepG2 Assay for human Phenobarbital-responsive Enhancer Module (PBREM) (AID 2282955). As to conditions: HepG2 PBREM cis-reporter, Attagene multiplexed transcription; actives raise or lower the signal. In short, it runs like this:
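HepG2, transient MRTU transfection, 24 h dosing; RNA → oligo(dT) RT → PCR → 6-FAM extension → HpaI → CE. Bidirectional fit vs DMSO.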

For experiment [10], the target named is Paired box protein Pax-6 (Homo sapiens) (UniProt P26367). Description: ATG_Pax6_CIS: Attagene CIS-FACTORIAL HepG2 Assay for human Paired Box 6 (PAX6) (AID 2282956). Particulars: HepG2 CIS-FACTORIAL PAX6 reporter transcription, RNA readout; actives raise or lower the signal. A digest of the protocol:
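HepG2 cells transiently transfected with cis-promoter-driven multiplexed reporter units sensing endogenous transcription factor activity; 24 h chemical exposure. Reporter mRNA quantified by RT-PCR, 6-FAM labelling, HpaI digestion and capillary electrophoresis; bidirectional fit versus DMSO baseline.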

The nature of experiment [11]: ATG_PXRE_CIS: Attagene CIS-FACTORIAL HepG2 Assay for human Pregnane X Receptor Element (PXRE) (AID 2282957). As to conditions: HepG2 Attagene CIS-FACTORIAL PXRE reporter, mRNA; actives raise or lower the signal. A digest of the protocol:
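HepG2 cells transiently transfected with cis-element-driven multiplexed reporter units; after 24 h chemical exposure, reporter mRNA measured by RT-PCR, 6-FAM labelling, HpaI digestion and capillary electrophoresis. Bidirectional fitting relative to DMSO.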

Experiment [12] in a line: ATG_PPRE_CIS: Attagene CIS-FACTORIAL HepG2 Assay for human Peroxisome Proliferator-activated Response Element (PPRE) (AID 2282958). Particulars: HepG2 PPRE cis-element reporter, Attagene transcription factor profiling; actives raise or lower the signal. A digest of the protocol:
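Transcript-level reporter induction in transfected HepG2 cells after 24 h chemical exposure, quantified by fluorescence from RT-PCR products separated by capillary electrophoresis.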

A short description of experiment [13]: ATG_Sox_CIS: Attagene CIS-FACTORIAL HepG2 Assay for human SRY-box transcription factor (SOX) (AID 2282960). Particulars: HepG2 Attagene cis-factorial SOX reporter, mRNA; actives raise or lower the signal. In short, it runs like this: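 Cells were transfected with reporter constructs under cis-regulatory promoters, then exposed to chemicals for 24 h. Reporter transcripts were quantified by fluorescence after RT-PCR and capillary electrophoresis; activity was fitted in both directions against DMSO.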

Experiment [14] has as its target Transcription factor Sp1 (Homo sapiens) (UniProt P08047). As to the kind of experiment: ATG_Sp1_CIS: Attagene CIS-FACTORIAL HepG2 Assay for human Specificity Protein 1 (Sp1) (AID 2282961). As to conditions: HepG2 Sp1 cis-reporter transcription, actives raise or lower the signal. A digest of the protocol: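 Measures mRNA induction of an Sp1-linked reporter in HepG2 cells 24 h post-dosing. Multiplexed reporters read by RT-PCR and capillary electrophoresis; DMSO serves as negative control and baseline.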

The nature of experiment [15]: ATG_SREBP_CIS: Attagene CIS-FACTORIAL HepG2 Assay for human Sterol Regulatory Element Binding (SREBP) (AID 2282962). As to conditions: HepG2 Attagene cis-factorial SREBP reporter, mRNA; actives raise or lower the signal. A digest of the protocol:
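HepG2 cells transiently transfected with multiplexed cis-promoter reporter units sensing endogenous transcription factors; reporter mRNA measured 24 h after dosing by RT-PCR, 6-FAM labeling, HpaI digestion and capillary electrophoresis. Bidirectional fit versus DMSO.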

For experiment [16], the target named is Signal transducer and activator of transcription 3 (Homo sapiens) (UniProt P40763). As to the kind of experiment: ATG_STAT3_CIS: Attagene CIS-FACTORIAL HepG2 Assay for human Signal Transducer and Activator of Transcription 3 (STAT3) (AID 2282963). Particulars: HepG2, Attagene cis-factorial STAT3 reporter transcription; actives raise or lower the signal. A digest of the protocol: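 After a 24 h compound incubation, total RNA from MRTU-transfected HepG2 cells was converted to cDNA and reporter sequences PCR-amplified, labelled and profiled by capillary electrophoresis. Gain and loss of signal were referenced to DMSO.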

Experiment [17] in a line: ATG_TA_CIS: Attagene CIS-FACTORIAL HepG2 Assay for human TA Basal Promoter (AID 2282964). Particulars: HepG2 Attagene CIS-factorial TA basal promoter reporter; actives raise or lower the signal. In short, it runs like this: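 HepG2 cells transiently transfected with multiple reporter units under cis promoter elements, reporting endogenous transcription factor activity; this endpoint tracks the TA basal promoter as background control. Reporter mRNA after 24 h dosing measured by RT-PCR/capillary electrophoresis; bidirectional fits versus DMSO.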

Experiment [18] can be described thus: ATG_GRE_CIS: Attagene CIS-FACTORIAL HepG2 Assay for human Glucocorticoid Response Elements (GRE) (AID 2282947). As to conditions: HepG2 GRE cis-reporter, Attagene multiplex mRNA; actives raise or lower the signal. In short, it runs like this: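 Assay uses human hepatoma HepG2 cells transfected with cis-promoter reporter units, exposed 24 h. mRNA from reporters detected by RT-PCR plus capillary electrophoresis; DMSO serves as negative control and baseline.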

For experiment [19], the target named is Heat shock factor protein 1 (Homo sapiens) (UniProt Q00613). Description: ATG_HSE_CIS: Attagene CIS-FACTORIAL HepG2 Assay for human Heat Shock Transcription Factor 1 (HSE) (AID 2282953). Particulars: HepG2 HSE cis-reporter, Attagene RNA transcription; actives raise or lower the signal. In short, it runs like this:
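HepG2 cells transfected with cis-promoter reporter units sensing endogenous transcription factor activity; reporter mRNA quantified 24 h post-dose by RT-PCR and capillary electrophoresis of 6-FAM-labelled products. Bidirectional fitting against DMSO.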

Experiment [20] in a line: ATG_RORE_CIS: Attagene CIS-FACTORIAL HepG2 Assay for human RAR-related Orphan Receptor Element (RORE) (AID 2282959). As to conditions: HepG2 Attagene cis-factorial RORE reporter, mRNA; actives raise or lower the signal. In short, it runs like this: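 Multiplexed reporter assay measuring mRNA induction from a cis promoter element in transiently transfected HepG2 cells after 24 h treatment. Detection via RT-PCR and capillary electrophoresis fluorescence; DMSO serves as baseline.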

The source made the active and inactive calls. Rule for the calls: active = hit-call score of the fitted dose curve at least 0.9, where 1 is the maximum; inactive = score below 0.9.

Hepatocyte nuclear factor 6 (Homo sapiens), sequence (Q9UBC0 whole entry, looked up, the tested form may be a part): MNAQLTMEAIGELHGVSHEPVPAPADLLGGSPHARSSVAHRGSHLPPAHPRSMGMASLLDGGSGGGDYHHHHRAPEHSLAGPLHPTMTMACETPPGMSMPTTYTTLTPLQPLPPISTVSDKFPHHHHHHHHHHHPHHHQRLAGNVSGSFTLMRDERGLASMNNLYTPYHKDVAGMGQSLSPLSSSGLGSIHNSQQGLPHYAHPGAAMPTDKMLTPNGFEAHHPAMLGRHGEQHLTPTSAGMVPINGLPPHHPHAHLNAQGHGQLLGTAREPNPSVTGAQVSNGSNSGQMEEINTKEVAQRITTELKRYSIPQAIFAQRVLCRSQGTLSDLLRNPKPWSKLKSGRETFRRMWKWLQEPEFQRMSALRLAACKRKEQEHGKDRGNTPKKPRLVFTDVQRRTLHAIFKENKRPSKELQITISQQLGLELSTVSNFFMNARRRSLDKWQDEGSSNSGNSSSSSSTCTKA
Heat shock factor protein 1 (Homo sapiens), sequence (Q00613 whole entry, looked up): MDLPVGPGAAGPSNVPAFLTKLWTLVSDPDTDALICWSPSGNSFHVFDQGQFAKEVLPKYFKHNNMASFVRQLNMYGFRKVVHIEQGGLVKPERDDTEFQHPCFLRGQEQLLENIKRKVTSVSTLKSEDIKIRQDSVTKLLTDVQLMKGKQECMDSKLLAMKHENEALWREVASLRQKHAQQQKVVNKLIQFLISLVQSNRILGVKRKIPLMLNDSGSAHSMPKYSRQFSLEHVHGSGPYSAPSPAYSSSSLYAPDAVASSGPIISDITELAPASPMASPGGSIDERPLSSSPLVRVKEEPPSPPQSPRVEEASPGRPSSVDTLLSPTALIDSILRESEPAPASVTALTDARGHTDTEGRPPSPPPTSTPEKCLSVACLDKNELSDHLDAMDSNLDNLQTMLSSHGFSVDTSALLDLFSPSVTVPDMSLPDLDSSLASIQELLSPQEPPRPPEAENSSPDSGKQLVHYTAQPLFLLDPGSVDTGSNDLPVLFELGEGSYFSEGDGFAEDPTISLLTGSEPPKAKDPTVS
Transcription factor Sp1 (Homo sapiens), sequence (P08047 whole entry, looked up): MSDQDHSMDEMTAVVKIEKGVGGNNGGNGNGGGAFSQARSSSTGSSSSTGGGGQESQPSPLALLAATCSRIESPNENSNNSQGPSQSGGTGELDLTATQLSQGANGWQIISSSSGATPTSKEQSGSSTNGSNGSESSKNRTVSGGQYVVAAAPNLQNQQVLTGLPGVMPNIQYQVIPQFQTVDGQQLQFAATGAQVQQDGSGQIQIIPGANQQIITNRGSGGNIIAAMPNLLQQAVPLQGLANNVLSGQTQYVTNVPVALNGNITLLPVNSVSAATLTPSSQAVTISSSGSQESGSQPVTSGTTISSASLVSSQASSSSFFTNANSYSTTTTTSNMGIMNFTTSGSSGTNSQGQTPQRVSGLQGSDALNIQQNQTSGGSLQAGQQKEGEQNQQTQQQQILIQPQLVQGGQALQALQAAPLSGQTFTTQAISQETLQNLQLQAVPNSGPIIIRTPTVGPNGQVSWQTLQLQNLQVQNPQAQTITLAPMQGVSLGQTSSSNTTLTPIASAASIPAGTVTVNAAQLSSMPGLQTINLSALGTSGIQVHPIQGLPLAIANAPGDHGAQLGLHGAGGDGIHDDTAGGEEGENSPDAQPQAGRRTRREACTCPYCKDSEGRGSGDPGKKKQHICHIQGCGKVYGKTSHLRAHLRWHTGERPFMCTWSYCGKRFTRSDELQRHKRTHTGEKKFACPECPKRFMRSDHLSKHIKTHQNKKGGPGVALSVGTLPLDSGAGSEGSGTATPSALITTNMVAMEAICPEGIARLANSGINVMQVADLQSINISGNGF
Signal transducer and activator of transcription 3 (Homo sapiens), sequence (P40763 whole entry, looked up): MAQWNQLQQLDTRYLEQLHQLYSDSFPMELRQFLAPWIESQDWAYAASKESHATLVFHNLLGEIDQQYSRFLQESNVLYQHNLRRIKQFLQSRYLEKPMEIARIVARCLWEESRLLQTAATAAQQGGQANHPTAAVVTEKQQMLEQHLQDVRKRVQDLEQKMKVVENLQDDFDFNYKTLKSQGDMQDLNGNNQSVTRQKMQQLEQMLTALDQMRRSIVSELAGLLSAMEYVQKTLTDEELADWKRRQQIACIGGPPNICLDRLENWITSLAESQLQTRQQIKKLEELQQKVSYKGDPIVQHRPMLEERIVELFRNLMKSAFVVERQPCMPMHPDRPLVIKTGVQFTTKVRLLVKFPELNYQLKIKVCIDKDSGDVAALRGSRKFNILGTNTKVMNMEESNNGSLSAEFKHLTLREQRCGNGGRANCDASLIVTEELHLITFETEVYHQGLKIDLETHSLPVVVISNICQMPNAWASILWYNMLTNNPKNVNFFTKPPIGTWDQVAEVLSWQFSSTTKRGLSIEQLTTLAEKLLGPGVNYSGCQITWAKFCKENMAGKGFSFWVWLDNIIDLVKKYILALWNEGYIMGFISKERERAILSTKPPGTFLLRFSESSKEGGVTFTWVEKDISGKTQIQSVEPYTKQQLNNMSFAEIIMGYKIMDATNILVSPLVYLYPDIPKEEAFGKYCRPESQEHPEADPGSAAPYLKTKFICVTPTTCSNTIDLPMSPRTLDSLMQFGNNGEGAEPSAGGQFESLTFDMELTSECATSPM
Hypoxia-inducible factor 1-alpha (Homo sapiens), sequence (Q16665 whole entry, looked up): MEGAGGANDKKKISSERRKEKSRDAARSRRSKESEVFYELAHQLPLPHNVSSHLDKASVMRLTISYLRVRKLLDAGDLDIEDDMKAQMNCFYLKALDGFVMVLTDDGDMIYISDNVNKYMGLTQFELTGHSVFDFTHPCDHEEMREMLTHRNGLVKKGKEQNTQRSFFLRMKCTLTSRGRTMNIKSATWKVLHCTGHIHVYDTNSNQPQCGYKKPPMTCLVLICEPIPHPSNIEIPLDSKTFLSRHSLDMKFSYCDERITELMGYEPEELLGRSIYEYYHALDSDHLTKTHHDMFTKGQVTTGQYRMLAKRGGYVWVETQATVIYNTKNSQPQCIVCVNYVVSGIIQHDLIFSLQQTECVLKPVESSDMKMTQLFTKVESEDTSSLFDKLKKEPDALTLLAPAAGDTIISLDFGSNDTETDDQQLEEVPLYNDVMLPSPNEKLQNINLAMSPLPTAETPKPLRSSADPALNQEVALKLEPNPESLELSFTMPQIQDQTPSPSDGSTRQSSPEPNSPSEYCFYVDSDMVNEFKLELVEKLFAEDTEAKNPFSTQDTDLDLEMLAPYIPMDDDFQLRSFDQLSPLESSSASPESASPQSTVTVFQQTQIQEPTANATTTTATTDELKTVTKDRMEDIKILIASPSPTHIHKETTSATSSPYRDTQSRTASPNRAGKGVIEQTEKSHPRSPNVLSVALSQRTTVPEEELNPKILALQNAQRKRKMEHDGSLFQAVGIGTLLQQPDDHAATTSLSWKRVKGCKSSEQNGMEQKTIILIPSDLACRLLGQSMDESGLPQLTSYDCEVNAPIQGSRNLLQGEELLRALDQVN
Bile acid receptor (Homo sapiens), sequence (Q96RI1 whole entry, looked up, the tested form may be a part): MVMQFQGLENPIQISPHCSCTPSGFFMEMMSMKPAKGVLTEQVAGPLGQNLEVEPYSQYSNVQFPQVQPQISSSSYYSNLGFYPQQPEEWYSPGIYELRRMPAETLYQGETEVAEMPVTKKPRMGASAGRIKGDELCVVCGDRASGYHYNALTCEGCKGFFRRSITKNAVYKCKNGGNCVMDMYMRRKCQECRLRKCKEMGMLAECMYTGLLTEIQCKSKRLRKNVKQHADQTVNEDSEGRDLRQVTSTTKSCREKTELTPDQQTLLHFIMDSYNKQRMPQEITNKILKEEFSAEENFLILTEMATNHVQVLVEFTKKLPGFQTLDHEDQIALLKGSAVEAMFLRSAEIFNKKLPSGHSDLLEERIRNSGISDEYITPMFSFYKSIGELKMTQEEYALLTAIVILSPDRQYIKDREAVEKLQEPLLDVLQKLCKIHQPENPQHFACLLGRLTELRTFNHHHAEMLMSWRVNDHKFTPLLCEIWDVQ
Paired box protein Pax-6 (Homo sapiens), sequence (P26367 whole entry, looked up): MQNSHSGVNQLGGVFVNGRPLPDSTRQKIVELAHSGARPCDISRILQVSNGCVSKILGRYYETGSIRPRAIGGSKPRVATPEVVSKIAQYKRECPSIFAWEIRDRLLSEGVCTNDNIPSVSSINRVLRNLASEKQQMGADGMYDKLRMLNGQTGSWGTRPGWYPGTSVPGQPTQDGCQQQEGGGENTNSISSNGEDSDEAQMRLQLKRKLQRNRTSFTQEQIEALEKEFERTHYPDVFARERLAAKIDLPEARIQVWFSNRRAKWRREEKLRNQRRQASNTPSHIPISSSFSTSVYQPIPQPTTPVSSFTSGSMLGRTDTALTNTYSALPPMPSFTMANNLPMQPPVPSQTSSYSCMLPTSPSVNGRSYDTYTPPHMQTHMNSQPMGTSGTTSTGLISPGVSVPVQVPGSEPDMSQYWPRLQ

In the case of `COc1cc(C=O)ccc1O`, the outcome in [1], in experiment [2], in experiment [3], in experiment [4], in [5] and in experiment [6] was inactive. The compound was classed as inactive in experiment [7], in [8], in experiment [9], in experiment [10], in [11] and in experiment [12]. Moreover, the compound was called inactive in [13], in experiment [14], in experiment [15], in experiment [16] and in [17].
For `COc1cc(-c2nc(NC(=O)c3cc4cc(C)cc(C)c4n3CC(=O)O)sc2CCC2CCCCC2)c(OC)cc1Cl`, the AC50 – broadly, the concentration at which the activity in the assay is half-maximal – in experiment [1] was 100 µM (active); in [3], 12.7 µM (active); in experiment [19], 65.7 µM (active); in experiment [8], 6.2 µM (active); in experiment [9] it was 4.42 µM (active); in experiment [10] it was 14.2 µM (active). The AC50 in experiment [20] was 10.4 µM (active); in experiment [13], 100 µM (active); in experiment [14], 2.83 µM (active); in experiment [17], 10.3 µM (active). The compound was called inactive in experiment [2], in experiment [18], in [5], in experiment [6], in experiment [7] and in experiment [11]. For the same compound, the result in experiment [12], in [15] and in experiment [16] was inactive.
Regarding `C=CCOC(=O)c1ccccc1C(=O)OCC=C`, the compound was called inactive in experiment [1], in experiment [3], in [5], in experiment [6], in [7] and in experiment [19]. Moreover, the result in [8], in experiment [10], in experiment [20], in experiment [14], in [15] and in [16] was inactive. Besides, in experiment [17], the compound was called inactive. In addition, the results for the AC50 in [2] and in experiment [11] were 25.9 µM (active) and 26.7 µM (active), respectively.
`O=C(OCCCCCOC(=O)c1ccccc1)c1ccccc1`: the compound was classed as inactive in experiment [1], in [18], in [3], in [4], in experiment [5] and in experiment [7]. Moreover, the compound was classed as inactive in experiment [19], in experiment [8], in experiment [9], in experiment [10], in [11] and in experiment [12]. The result in experiment [13], in experiment [14], in [15], in experiment [16] and in experiment [17] was inactive. Moreover, the AC50 in experiment [6] was 26.3 µM (active).
